Compound activity from PubChem BioAssay.
Most compounds without a hit are left out; they make up all but 6.8% or so of the library.
KB-3-1 tox = KB-3-1 parental cell cytotoxicity | KB-3-1 viability, CellTiter-Glo ATP luminescence, 72 h | Potency, µM (highest dose often 46.1 µM), usual class: cytotoxic | 400,000 tested, 1.4% active | AID 1347075; also: % is scaled to controls: 0 for no effect and ±100 for the full control effect; nearly all actives have a fitted effect of over 60% in size
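Cytotoxicity in the drug-sensitive parental line KB-3-1 was scored as loss of CellTiter-Glo luminescence following 72 h incubation with compound. Values come from curve fitting of normalized concentration-response data.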
SW480 rerep = inducers of DNA re-replication in SW480 colon cancer cells | Potency, µM (titrated, usually from 46.1 µM), inactives show at the top dose re-replication activation, actives largely listed as activators | SW480 DNA re-replication, Hoechst DNA content imaging, 48 h | 340,000 tested, 1.8% active | AID 624297; also: % of control where 0% means no effect; nearly all actives have a fitted effect of over 55% in size
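Treated cells incubate 48 hr (37 C, 5% CO2), are stained 40 min with Hoechst, and nuclear fluorescence is enumerated; a rise in nuclei with high DNA signal marks re-replication.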
PINK1 expr mod = changes PINK1 expression; PINK1 immunofluorescence, high-content cytometry, 24 h; Potency, µM (titrated, usually from 76.6 µM), for the others: at the top dose activation (PINK1 increase), most hits filed as activators; 410,000 tested, 0.2% active; active = well fitted activation curve with a large enough effect; inconclusive = small, poorly fitted or top-dose-only effect; cell line not stated here; also: % of control where 0% means no effect; nearly all actives have a fitted effect of over 65% in size
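Stable cell line, 250 cells/well, 12 h attachment; compounds pinned at 5 concentrations, 24 h; CCCP control. Fixed with nuclear dye, primary antibodies 12 h at 10 degrees C, secondary plus cell stain; laser-scanning cytometer read.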
MCF10A rereplic = inducers of DNA re-replication in MCF 10A breast cells; 350,000 tested, 2.9% active; Potency, µM (titrated, usually from 46.1 µM), inactives show top-dose activity, positive = re-replication, most hits filed as activators; MCF 10A DNA re-replication, Hoechst nuclear intensity, 48 h; also: % of control where 0% means no effect; nearly all actives have a fitted effect of over 50% in size
KB-V1 MDR tox = KB-V1 MDR subline cytotoxicity. KB-V1 MDR cells viability, CellTiter-Glo, 72 h. Potency, µM (series often up to 46.1 µM), hits mostly cytotoxic. 400,000 tested, 3.4% active. AID 1347076; also: % is scaled to controls: 0 for no effect and ±100 for the full control effect; nearly all actives have a fitted effect of over 60% in size
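Cytotoxicity toward P-gp-expressing KB-V1 cells was determined as loss of CellTiter-Glo luminescence after 72 h at 37 degrees C. Compounds were tested in quantitative HTS format across a concentration range, with curves fitted to normalized data.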
TSG101-PTAP inh = blocks PTAP/TSG101 interaction to inhibit HIV-1 budding | AID 493005 | Fluorescence polarization, FITC-PTAP peptide / Tsg101 binding | 340,000 tested, under 10 active | Q99816 | Potency, µM (titrated, usually from 115 µM), for inactives: at the highest dose activity change, negative = inhibition, usual class: inhibitors; active = well fitted inhibition curve with a large enough effect in the main read-out, with a control signal flat, not every such curve was filed as active; inconclusive = small, poorly fitted or top-dose-only effect, or effect the other way, or a change in a side signal; inactive = no such curve, though single readings can be large or run the other way; also: % of control where 0% means no effect
Target sequence (Q99816 whole entry, looked up): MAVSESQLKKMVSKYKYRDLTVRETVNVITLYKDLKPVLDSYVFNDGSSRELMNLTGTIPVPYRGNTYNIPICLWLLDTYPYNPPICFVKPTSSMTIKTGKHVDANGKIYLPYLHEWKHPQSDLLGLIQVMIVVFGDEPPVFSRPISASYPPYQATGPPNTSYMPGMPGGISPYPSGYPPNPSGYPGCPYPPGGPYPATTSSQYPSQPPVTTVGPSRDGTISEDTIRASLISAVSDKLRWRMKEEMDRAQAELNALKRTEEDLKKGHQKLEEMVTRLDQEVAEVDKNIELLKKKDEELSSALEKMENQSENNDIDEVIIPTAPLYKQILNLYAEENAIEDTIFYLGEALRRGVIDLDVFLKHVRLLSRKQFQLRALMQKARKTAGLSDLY
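Fluorescence anisotropy tracks displacement of a FITC-tagged PTAP peptide (50 nM) from the Tsg101 binding domain (10 uM), following a 20 min room-temperature incubation at pH 7.5.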
* hit, by the source's call; i = inactive; ? = inconclusive; nt = not tested or not shown; [ ] = dose if it differs, or a comment. Unless noted, calls follow the shape of the dose curve; as a rule, active = well fitted curve in the direction sought with a large enough effect; inconclusive = small, poorly fitted or top-dose-only effect, or another doubt; inactive = no such curve, though single readings can be large; an effect the other way counts as inactive or inconclusive. Potency is read from the fitted curve at half-maximal effect.

SMILES | KB-3-1 tox | SW480 rerep | PINK1 expr mod | MCF10A rereplic | KB-V1 MDR tox | TSG101-PTAP inh
CCOC(=O)c1ccc(NC(=O)c2ccc(=O)n(Cc3cccc(C)c3)c2)cc1 | i | nt | -4.1% | nt | ? | nt
Nc1nc(=S)c2ncn([C@@H]3O[C@H](CO)[C@@H](O)[C@H]3O)c2[nH]1 | ? | 10.4% | 1.8% | ? | 0.92µM* | 2.8%
Cc1cnc(CN2CCc3c([nH]c4ccccc34)C2CC(C)C)[nH]1 (stereo not drawn) | i | 6.51µM* | 3.3% | ? | i | -0.3%
COCCNC(=O)c1cc(-c2ccccc2OC)on1 | 9.2µM* | ? | 6.7% | ? | ? | -2.4%
CN(CC(=O)Nc1cccc(F)c1)C(=O)c1ccc(OCc2ccccc2)cc1 | i | -8.0% | 9.5% | 8.0% | i | 0.5%
Cc1cc(C(F)F)n2nc(C(=O)Nc3cccc(Cl)c3C)nc2n1 | i | nt | 0.0% | nt | i | nt
CCOc1cc(/C=C2\SC(=Nc3ccc(CC)cc3)NC2=O)ccc1OCC(=O)O | i | ? | -1.1% | 18.4µM* | i | -0.5%
COc1ccc(NS(=O)(=O)c2ccc(OC)c(NC(=O)CCC3CCCCC3)c2)cc1 | i | -57.0% | 4.7% | 14.8% | 11.6µM* | -4.5%
CCOc1ccc2nc(SCC(=O)N3c4ccccc4Sc4ccccc43)sc2c1 | i | -0.3% | 0.1% | 9.8% | i | -1.8%
Cc1cc(C)nc(Nc2nc3ccccc3o2)n1 | i | -39.6% | 0.6% | -16.0% | ? | -5.6%
O=C(Nc1ccc(Cl)c(Cl)c1)Nc1ccccc1C(=O)O | ? | 7.9% | 0.1% | 6.6% | 14.6µM* | -1.5%
CCOc1ccccc1NC(=S)N(Cc1cc2ccc(C)cc2[nH]c1=O)CC1CCCN1CC (stereo not drawn) | 13µM* | ? | 0.4% | ? | i | 1.2%
COc1ccc(NC(=O)/C=C/c2ccc(OC(F)F)cc2)cn1 | i | ? | 8.2% | 20.6µM* | i | -0.2%
N#C/C(=C\c1c(Cl)cccc1Cl)c1nc2ccccc2o1 | i | 29.5% | 0.9% | ? | i | -3.2%
COc1cccc(-c2nc3c(c(C)nn3-c3ccccc3)c3cc(OC)c(OC)cc23)c1 | i | nt | 1.1% | nt | i | nt
Cc1c(C(=O)NCc2ccc3c(c2)OCCO3)sc(=O)n1Cc1ccc(S(=O)(=O)N(C)C)cc1 | ? | nt | 1.9% | nt | 9.2µM* | nt
COc1ccc(CCNc2nc3cc(OC)c(OC)cc3c3nc(-c4cccnc4)nn23)cc1OC | nt | nt | -0.6% | nt | nt | nt
CCN(Cc1ccccc1)C(=O)Cn1c(=O)n(-c2ccccc2)c(=O)c2c1c1cc(C)ccc1n2C | i | nt | 1.9% | nt | i | nt
CCc1cccc(-n2c(C)nc3c(cnn3-c3ccc(C)c(C)c3)c2=O)c1 | ? | nt | 5.5% | nt | i | nt
COc1ccc(C#Cc2c(-c3ccccc3)n(-c3ccccc3)c3ccc(CO)cc23)cc1 | i | ? | 1.9% | 20.6µM* | ? | -0.6%
CCS(=O)(=O)NCc1c(C)ncc2c1CCN(C(=O)c1csc(-c3cccs3)n1)C2 | nt | nt | 1.0% | nt | nt | nt
O=C(c1cccc(S(=O)(=O)Nc2ccccc2Cl)c1)N1CCCCCC1 | i | 3.1% | -2.2% | 7.8% | 18.4µM* | -1.0%
COc1cccc(CNC(=O)C2CCCCN2S(=O)(=O)c2ccc(F)cc2)c1 (stereo not drawn) | i | nt | 3.8% | nt | i | nt
O=C(CSc1nc2ccc(Nc3nc(N4CCOCC4)nc(N4CCOCC4)n3)cc2s1)Nc1ccccc1F | 13µM* | 2.91µM* | -0.2% | 2.06µM* | 2.59µM* | 0.1%
C=CCOC(=O)C1=C(C)NC(=S)NC1/C=C/c1ccccc1 (stereo not drawn) | i | 14.6µM* | 0.8%[38.3 µM] | -4.9% | i | -9.2%
O=C(c1cccc(S(=O)(=O)N2CCOCC2)c1)N1CCCCCC1 | i | -4.2% | 2.0%[38.3 µM] | -2.7% | ? | -10.2%
CC(C)c1ccc(NC(=O)[C@H]2O[C@@H]3OC(C)(C)O[C@@H]3[C@H]3OC(C)(C)O[C@H]32)cc1 | i | nt | 0.1% | nt | ? | nt
Cc1ccc(-n2cc(C(=O)OCc3ccc(Cl)cc3)c3ccccc3c2=O)cc1 | i | nt | 0.3% | nt | i | nt
